From the supplement of paper PMC10849652
The full data set covers some 8,800 targets. This sample favours those with a hit. About 0.5% of all pairs of compound and target were hits. A number with no mark means an inactive call.

Compound: O=C(O)c1ccc2c(c1)nc(Nc1cccc(Cl)c1)c1ccncc12 [silmitasertib]
Assay: log2 fold change, soluble protein after heating vs DMSO (PISA); higher = thermal stabilisation; K562 lysate, 10 uM; active = over 0.2 and 3.5 SD of the protein, either way, in both replicates (recomputed)
Outline: (§1)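 Soluble protein was defined as the supernatant remaining after 21,000xg for 90 min, following pooling of heated aliquots and adjustment to 0.5% NP-40 at 4°C. Before that, crude K562 extract at 1 mg/mL protein in PBS pH 7.4 with 1 mM MgCl2 was treated with 10 μM compound for 30 min and heated for 3 min across 48°C-58°C. Quantification used TMTpro 16plex LC-MS/MS with channel sums equalised, and values are log-two fold changes in thermal stability relative to solvent controls from duplicates.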

Sequence of UniProt P40818 (P40818 whole entry, looked up): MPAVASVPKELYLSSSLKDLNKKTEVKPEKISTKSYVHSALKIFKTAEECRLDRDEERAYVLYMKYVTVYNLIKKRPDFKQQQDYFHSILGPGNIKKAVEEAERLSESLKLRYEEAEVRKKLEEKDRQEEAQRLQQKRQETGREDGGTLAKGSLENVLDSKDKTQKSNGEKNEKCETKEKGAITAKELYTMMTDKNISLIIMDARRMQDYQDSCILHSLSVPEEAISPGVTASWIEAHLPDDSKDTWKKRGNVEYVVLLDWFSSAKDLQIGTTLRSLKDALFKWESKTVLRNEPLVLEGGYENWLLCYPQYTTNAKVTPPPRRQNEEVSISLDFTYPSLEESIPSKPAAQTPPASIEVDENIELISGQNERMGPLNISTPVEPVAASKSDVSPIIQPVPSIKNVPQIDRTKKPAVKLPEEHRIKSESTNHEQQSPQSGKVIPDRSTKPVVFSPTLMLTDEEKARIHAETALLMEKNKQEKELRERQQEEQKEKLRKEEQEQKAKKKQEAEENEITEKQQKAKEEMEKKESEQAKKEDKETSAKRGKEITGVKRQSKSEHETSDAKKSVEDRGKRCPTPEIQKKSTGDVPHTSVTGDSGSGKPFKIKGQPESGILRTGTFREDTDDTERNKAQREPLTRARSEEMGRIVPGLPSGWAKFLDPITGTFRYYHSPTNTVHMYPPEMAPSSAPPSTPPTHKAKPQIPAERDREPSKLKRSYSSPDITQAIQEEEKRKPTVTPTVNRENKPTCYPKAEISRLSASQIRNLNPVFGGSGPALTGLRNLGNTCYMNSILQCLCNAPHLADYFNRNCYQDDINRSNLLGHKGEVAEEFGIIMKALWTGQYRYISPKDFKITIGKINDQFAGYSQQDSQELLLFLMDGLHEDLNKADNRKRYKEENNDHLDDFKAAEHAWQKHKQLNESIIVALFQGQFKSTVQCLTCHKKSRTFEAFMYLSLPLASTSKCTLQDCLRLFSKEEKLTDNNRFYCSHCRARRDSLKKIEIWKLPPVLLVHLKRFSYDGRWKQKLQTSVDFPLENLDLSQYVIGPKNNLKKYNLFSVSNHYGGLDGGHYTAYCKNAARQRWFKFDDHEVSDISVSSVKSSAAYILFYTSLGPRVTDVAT
Sequence of UniProt Q9HAD4 (Q9HAD4 whole entry, looked up): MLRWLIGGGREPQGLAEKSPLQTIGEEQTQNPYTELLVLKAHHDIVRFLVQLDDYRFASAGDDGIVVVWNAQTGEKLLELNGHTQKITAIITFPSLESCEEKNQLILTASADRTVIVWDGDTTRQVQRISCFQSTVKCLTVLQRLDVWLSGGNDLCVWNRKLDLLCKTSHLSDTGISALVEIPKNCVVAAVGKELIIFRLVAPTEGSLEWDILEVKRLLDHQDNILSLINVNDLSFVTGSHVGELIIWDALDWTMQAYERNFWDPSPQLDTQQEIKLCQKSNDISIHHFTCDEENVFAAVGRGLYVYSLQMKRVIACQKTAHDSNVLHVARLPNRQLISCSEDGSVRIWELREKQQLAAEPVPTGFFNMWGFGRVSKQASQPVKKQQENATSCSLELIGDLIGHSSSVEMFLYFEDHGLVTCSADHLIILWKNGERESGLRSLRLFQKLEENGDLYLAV
Sequence of UniProt Q9Y4E6 (Q9Y4E6 whole entry, looked up): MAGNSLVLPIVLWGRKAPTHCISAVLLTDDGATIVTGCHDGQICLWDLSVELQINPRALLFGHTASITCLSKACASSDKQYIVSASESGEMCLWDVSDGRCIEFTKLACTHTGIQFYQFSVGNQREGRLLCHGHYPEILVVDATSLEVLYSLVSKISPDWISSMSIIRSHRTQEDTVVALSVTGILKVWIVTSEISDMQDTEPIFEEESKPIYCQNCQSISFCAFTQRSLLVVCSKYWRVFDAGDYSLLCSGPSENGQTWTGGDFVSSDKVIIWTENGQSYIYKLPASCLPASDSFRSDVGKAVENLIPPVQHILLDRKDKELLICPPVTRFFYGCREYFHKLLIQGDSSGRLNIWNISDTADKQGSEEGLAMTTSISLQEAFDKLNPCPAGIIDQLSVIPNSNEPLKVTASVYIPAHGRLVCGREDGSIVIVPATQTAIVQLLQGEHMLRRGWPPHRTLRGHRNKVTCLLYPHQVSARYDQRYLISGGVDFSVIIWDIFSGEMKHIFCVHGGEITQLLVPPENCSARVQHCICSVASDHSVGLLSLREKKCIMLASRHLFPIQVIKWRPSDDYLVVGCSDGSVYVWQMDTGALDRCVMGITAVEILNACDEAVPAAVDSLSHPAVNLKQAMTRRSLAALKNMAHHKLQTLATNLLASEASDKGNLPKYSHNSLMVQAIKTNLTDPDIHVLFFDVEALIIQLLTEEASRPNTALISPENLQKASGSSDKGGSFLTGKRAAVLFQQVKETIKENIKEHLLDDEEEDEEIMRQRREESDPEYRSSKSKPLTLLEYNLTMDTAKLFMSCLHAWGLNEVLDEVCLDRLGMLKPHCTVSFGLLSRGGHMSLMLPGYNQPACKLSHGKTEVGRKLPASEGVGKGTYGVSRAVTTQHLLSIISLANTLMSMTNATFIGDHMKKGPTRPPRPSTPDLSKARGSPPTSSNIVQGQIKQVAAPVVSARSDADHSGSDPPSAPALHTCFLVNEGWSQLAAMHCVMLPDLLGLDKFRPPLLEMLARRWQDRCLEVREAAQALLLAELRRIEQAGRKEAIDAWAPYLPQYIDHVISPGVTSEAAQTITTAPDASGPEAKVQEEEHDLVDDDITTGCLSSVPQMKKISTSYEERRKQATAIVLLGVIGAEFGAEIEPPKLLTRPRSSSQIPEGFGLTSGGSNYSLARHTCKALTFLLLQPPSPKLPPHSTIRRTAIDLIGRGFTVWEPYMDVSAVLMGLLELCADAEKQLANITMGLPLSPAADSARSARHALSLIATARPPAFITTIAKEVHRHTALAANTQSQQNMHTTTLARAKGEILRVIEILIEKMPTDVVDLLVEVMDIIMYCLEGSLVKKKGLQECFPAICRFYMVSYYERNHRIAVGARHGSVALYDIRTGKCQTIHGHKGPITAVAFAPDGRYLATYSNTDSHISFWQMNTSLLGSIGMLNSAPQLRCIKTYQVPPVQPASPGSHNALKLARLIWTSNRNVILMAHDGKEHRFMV
Sequence of UniProt Q96JC1 (Q96JC1 whole entry, looked up): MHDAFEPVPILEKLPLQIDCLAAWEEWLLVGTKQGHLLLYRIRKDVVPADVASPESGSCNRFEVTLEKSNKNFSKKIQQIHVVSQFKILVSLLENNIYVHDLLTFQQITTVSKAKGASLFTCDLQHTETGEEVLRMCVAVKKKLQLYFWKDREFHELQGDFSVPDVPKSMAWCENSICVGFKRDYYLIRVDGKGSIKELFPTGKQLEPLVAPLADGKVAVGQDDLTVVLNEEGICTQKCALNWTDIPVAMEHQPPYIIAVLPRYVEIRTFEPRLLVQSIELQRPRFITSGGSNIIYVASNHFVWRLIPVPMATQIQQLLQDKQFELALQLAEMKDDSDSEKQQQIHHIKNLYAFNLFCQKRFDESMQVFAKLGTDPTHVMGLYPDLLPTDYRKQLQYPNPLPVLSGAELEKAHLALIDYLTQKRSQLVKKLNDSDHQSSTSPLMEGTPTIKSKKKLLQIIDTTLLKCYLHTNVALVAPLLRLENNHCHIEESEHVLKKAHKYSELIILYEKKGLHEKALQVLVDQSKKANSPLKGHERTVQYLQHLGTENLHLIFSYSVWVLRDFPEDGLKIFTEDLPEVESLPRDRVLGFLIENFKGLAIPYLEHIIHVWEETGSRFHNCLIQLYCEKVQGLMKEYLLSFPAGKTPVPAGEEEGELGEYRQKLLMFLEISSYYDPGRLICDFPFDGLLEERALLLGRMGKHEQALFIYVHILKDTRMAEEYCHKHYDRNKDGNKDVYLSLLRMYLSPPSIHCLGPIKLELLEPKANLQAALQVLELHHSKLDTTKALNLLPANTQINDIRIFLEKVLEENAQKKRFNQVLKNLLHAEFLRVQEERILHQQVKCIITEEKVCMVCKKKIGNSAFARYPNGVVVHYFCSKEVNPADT
Sequence of UniProt Q96GY0 (Q96GY0 whole entry, looked up): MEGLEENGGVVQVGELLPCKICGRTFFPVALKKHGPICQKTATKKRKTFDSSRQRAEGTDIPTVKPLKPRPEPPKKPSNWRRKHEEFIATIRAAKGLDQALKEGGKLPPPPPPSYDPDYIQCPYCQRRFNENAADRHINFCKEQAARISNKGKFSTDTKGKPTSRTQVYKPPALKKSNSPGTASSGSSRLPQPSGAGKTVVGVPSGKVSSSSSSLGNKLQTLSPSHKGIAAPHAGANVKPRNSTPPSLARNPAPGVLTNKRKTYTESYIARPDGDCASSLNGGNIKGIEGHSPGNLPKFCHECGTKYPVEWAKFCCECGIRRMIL
Sequence of UniProt O00488 (O00488 whole entry, looked up): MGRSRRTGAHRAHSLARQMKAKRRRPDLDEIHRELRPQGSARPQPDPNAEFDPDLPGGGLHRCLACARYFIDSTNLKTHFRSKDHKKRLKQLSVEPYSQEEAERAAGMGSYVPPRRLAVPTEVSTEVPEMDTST
Sequence of UniProt Q96AX1 (Q96AX1 whole entry, looked up): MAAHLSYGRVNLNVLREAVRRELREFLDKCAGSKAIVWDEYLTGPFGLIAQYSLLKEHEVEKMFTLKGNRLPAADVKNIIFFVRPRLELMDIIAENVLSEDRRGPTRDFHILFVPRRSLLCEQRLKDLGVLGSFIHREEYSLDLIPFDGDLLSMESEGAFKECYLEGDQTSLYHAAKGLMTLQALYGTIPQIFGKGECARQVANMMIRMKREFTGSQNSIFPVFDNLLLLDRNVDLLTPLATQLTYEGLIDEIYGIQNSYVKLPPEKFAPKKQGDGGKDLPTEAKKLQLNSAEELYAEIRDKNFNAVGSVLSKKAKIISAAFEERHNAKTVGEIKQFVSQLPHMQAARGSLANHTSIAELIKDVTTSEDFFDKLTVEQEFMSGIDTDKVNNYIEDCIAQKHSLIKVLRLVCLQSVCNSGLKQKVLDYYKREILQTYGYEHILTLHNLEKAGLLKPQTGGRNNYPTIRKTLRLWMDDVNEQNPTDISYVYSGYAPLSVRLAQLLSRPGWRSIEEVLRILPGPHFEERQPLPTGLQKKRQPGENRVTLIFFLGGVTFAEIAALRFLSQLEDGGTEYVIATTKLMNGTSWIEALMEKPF

Target | log2 fold change
VASP (UniProt P50552) | 0.015
ZC2HC1A (UniProt Q96GY0) | 0.054
VARS (UniProt P26640) | 0.063
YME1L1 (UniProt Q96TA2) | 0.007
VPS4A (UniProt Q9UN37) | 0.059
USP8 (UniProt P40818) | 0.013
XAB2 (UniProt Q9HCS7) | 0.005
ZNF217 (UniProt O75362) | 0.047
VPS18 (UniProt Q9P253) | 0.04
VPS37B (UniProt Q9H9H4) | 0.045
USE1 (UniProt Q9NZ43) | 0.028
UPF3B (UniProt Q9BZI7) | -0.02
WDR7 (UniProt Q9Y4E6) | 0.032
WDHD1 (UniProt O75717) | 0.02
VPS72 (UniProt Q15906) | -0.018
VPS39 (UniProt Q96JC1) | 0.01
USP10 isoform 2 (UniProt Q14694) | 0
ZFYVE19 (UniProt Q96K21) | 0.002
ZNF593 (UniProt O00488) | -0.001
WRN (UniProt Q14191) | 0.035
ZZEF1 (UniProt O43149) | 0.011
USP16 (UniProt Q9Y5T5) | 0.012
VPS33A (UniProt Q96AX1) | 0.025
WRNIP1 (UniProt Q96S55) | 0
WRB (UniProt O00258) | -0.055
YWHAQ (UniProt P27348) | -0.012
XPO6 (UniProt Q96QU8) | 0.049
ZC3HC1 (UniProt Q86WB0) | -0.034
WDR41 (UniProt Q9HAD4) | 0.022
ZMYND8 isoform 19 (UniProt Q9ULU4) | 0.029

Compound: O=C1NC(=O)C(c2cnc3ccccn23)=C1c1cn2c3c(cc(F)cc13)CN(C(=O)N1CCCCC1)CC2
Assay: as above
Outline: as §1

Target | log2 fold change
VASP (UniProt P50552) | 0.01
ZC2HC1A (UniProt Q96GY0) | -0.008
VARS (UniProt P26640) | 0.022
YME1L1 (UniProt Q96TA2) | -0.008
VPS4A (UniProt Q9UN37) | -0.013
USP8 (UniProt P40818) | 0.009
XAB2 (UniProt Q9HCS7) | -0.023
ZNF217 (UniProt O75362) | -0.054
VPS18 (UniProt Q9P253) | 0.015
VPS37B (UniProt Q9H9H4) | -0.035
USE1 (UniProt Q9NZ43) | 0.053
UPF3B (UniProt Q9BZI7) | -0.043
WDR7 (UniProt Q9Y4E6) | 0.01
WDHD1 (UniProt O75717) | -0.018
VPS72 (UniProt Q15906) | -0.029
VPS39 (UniProt Q96JC1) | -0.005
USP10 isoform 2 (UniProt Q14694) | -0.002
ZFYVE19 (UniProt Q96K21) | 0.01
ZNF593 (UniProt O00488) | 0.044
WRN (UniProt Q14191) | -0.013
ZZEF1 (UniProt O43149) | 0.012
USP16 (UniProt Q9Y5T5) | -0.019
VPS33A (UniProt Q96AX1) | 0.007
WRNIP1 (UniProt Q96S55) | -0.046
WRB (UniProt O00258) | -0.012
YWHAQ (UniProt P27348) | 0.013
XPO6 (UniProt Q96QU8) | -0.031
ZC3HC1 (UniProt Q86WB0) | -0.03
WDR41 (UniProt Q9HAD4) | -0.08
ZMYND8 isoform 19 (UniProt Q9ULU4) | 0.006

Compound: c1cn2cc(-c3ccc4cn[nH]c4c3)nc(Nc3ccc(N4CCOCC4)cc3)c2n1 [entospletinib]
Assay: as above
Outline: as §1

Target | log2 fold change
VASP (UniProt P50552) | -0.013
ZC2HC1A (UniProt Q96GY0) | -0.005
VARS (UniProt P26640) | 0.024
YME1L1 (UniProt Q96TA2) | 0.02
VPS4A (UniProt Q9UN37) | 0.038
USP8 (UniProt P40818) | 0.012
XAB2 (UniProt Q9HCS7) | -0.006
ZNF217 (UniProt O75362) | -0.061
VPS18 (UniProt Q9P253) | -0.006
VPS37B (UniProt Q9H9H4) | -0.058
USE1 (UniProt Q9NZ43) | -0.036
UPF3B (UniProt Q9BZI7) | -0.049
WDR7 (UniProt Q9Y4E6) | -0.017
WDHD1 (UniProt O75717) | 0.016
VPS72 (UniProt Q15906) | -0.014
VPS39 (UniProt Q96JC1) | 0.013
USP10 isoform 2 (UniProt Q14694) | -0.002
ZFYVE19 (UniProt Q96K21) | -0.012
ZNF593 (UniProt O00488) | 0.027
WRN (UniProt Q14191) | -0.005
ZZEF1 (UniProt O43149) | 0.004
USP16 (UniProt Q9Y5T5) | -0.031
VPS33A (UniProt Q96AX1) | -0.018
WRNIP1 (UniProt Q96S55) | -0.02
WRB (UniProt O00258) | 0.146
YWHAQ (UniProt P27348) | 0.022
XPO6 (UniProt Q96QU8) | -0.027
ZC3HC1 (UniProt Q86WB0) | 0.01
WDR41 (UniProt Q9HAD4) | 0.01
ZMYND8 isoform 19 (UniProt Q9ULU4) | -0.02
